The source of these data is PubChem BioAssay.

Test [1] is described as follows: SK-BR-3 cell growth inhibitors, pilot screen, 24 h, human (AID 572).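 Also: compound exposure lasted between 18 and 24 h rather than exactly 24 h; 100% = carrier-treated control wells.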 The settings on record: SK-BR-3 viability, CellTiter-Glo luminescence, at 10 µM, stronger effect = lower value. (Cellular ATP, detected with luciferase, serves as a proxy for viable cell number.)
A short description of test [2]: HUVEC growth inhibition – cell-based, human, primary screen (AID 575;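 active = viability at or below 30% in both replicate assays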;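 also: 100% = median of untreated cell wells with 0.1% DMSO on each plate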). The note with it: HUVEC proliferation, CellTiter-Glo luminescence, 72 h; at 10 µM; stronger effect = lower value.
Test [3] is described as follows: growth inhibitors of H69AR lung tumor, primary screen, human, duplicate replicates (AID 580;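 active = viability at or under a set limit in both replicates, limit being median viability minus 3 SD, cut at about 48% in these data, passing the limit was not always enough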;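 also: 100% = mean luminescence of untreated wells and 0% = no signal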). The settings on record: H69AR lung tumor cells viability, ATP luminescence, 72 h; at 10 µM; stronger effect = lower value.
A short description of test [4]: reversal of MRP1-mediated doxorubicin resistance, pilot screen, H69AR cells, doxorubicin co-treatment (AID 601;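 active = viability loss from added drug above about 55%, and viability with drug at most 40%, in both replicates, limit read from the data, passing the limit was not always enough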). The note with it: CellTiter-Glo, 72 h, at 10 µM; for differential viability (reversal): stronger effect = higher value.
The nature of test [5]: 384-well plate pilot, post-Golgi transport modulator project, inhibition of yeast transport mutant growth (AID 636; in the data active = inhibition above about 31%). The settings on record: absorbance 615 nm, about 18 h, stronger effect = higher value.
A short description of test [6]: growth suppression of yeast trafficking mutant, preliminary HTS, modulators of trafficking downstream of Golgi apparatus project, 1536-format plate, OD 615 nm (AID 637; in the data active = inhibition above about 30%). The note with it: yeast transport mutant growth, absorbance 615 nm, 18 h; stronger effect = higher value.
A short description of test [7]: OD615 S. cerevisiae growth inhibition, permissive medium, pilot counter-assay, permissive growth control for S. cerevisiae lifespan shortening project (AID 705;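 active = growth inhibition above 25% in both replicates, a cutoff set 3 SD above the mean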). The note with it: OD615, 24 h, at 10 µM, stronger effect = higher value.
Test [8] is described as follows: Restrictive medium S. cerevisiae growth inhibition, OD615, pilot screen of yeast lifespan reduction project, restrictive growth control (AID 706;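 active = growth inhibition above a set limit, 3 SD over mean compound inhibition, in both replicates, cut at about 43% in these data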;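 also: modified DeaD lifespan yeast strain shifted to restrictive glucose medium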). The note with it: OD615, 48 h, at 10 µM, stronger effect = higher value.
A short description of test [9]: viability gain of MRP-1-high H69AR cells under doxorubicin, pilot screen, MRP-1 activator project, CellTiter-Glo, duplicate (AID 807;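 active = viability increase at or above a cutoff of the median across tested compounds plus 3 SD, cut at about 8.5% in these data, passing the limit was not always enough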;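 also: compound pretreatment 18-22 h then 72 h combined with doxorubicin; 0% = doxorubicin alone and 100% = vehicle without doxorubicin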). The note with it: H69AR viability with doxorubicin, CellTiter-Glo luminescence; at 10 µM; stronger effect = higher value.
A short description of test [10]: growth suppression of PTEN-deleted HCT116, pilot screen, cell-based, HCT116 clonal line, CellTiter-Glo (AID 824;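 active = viability at or below 27.92% in each of two runs, the all-compound median minus 4 SD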;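 also: 0% = 20 µM Hyamine control and 100% = vehicle cell control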). The settings on record: 60 h, at 10 µM, stronger effect = lower value.
A short description of test [11]: inhibitors of the yeast RAM network, pilot screen, dse1pr::URA3 reporter, 5-FOA selection (AID 869;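 active = inhibition over a set limit, the all-compound mean plus 3 SD, in both replicate runs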;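 also: 0% = DMSO wells with no growth and 100% = 10 µM 1-NA-PP1 with full growth; RAM network block rescues cells from 5-FOA so hits raise OD615 growth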). The note with it: S. cerevisiae dse1pr::URA3 5-FOA growth, OD615, 2 d; at 10 µM; stronger effect = higher value; strain carries analog-sensitive mutant Cbk1 kinase.
Test [12] can be described thus: RAM signaling pathway blockade in yeast – S. cerevisiae, Pdr1DBD-CYC8 efflux-inhibited sensitized strain, primary screen (AID 1298;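 active = RAM network inhibition above 8.4% in each of two replicates, 3 SD over the compound average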;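 also: 0% = DMSO untreated cells without growth and 100% = 10 µM 1-NA-PP1 full growth; higher means more yeast growth rescued from 5-FOA killing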). The note with it: S. cerevisiae cbk1-as DSE1-URA3 strain, 5-FOA growth OD615, 2 d; at 50 µM; stronger effect = higher value.
Test [13] can be described thus: growth suppression of beta-catenin knockout HCT116, pilot screen, human colon tumor cells (AID 823;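 active = cell viability at or below a set limit in both duplicate runs, the limit being the all-compound median minus 4 SD, cut at about 23% in these data, passing the limit was not always enough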;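 also: 0% = wells killed by 20 µM Hyamine and 100% = untreated DMSO cell wells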). The note with it: CellTiter-Glo, 60 h, at 10 µM, stronger effect = lower value.
Where [14] appears, read: H69AR cells + 2 uM doxorubicin, measured here: viability with 2 uM doxorubicin, stronger effect = lower value.
Setting [15] is: H69AR cells, compound alone cytotoxicity.

Inconclusive results are not listed. Active and inactive are the calls of the source.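 The calls were made as follows, unless noted: active = viability at or below 10% of carrier control in both of two separate runs; inconclusive = viability at or below 10% in only one of the two runs; inactive = the rest.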

As to `FC(F)(F)c1cc(-c2ccco2)nc(NCc2ccco2)n1`, the viability in [1] is 119% (inactive); in test [2], 101% (inactive); in [3], 62.2% (inactive); in test [4] (setting [14]) it was 77.8%; in [4] (setting [15]), 62.2%; in test [10], 59.1% (inactive). Further, the differential viability (reversal) in [4] (H69AR cells + 2 uM doxorubicin) was -15.6% (inactive). For the same compound, the results for the inhibition in test [5], in [6] and in test [11] were -2.7% (inactive), 24.2% (inactive) and 1.14% (inactive), respectively. Moreover, the growth inhibition was 3.24% (inactive) in test [7] and -11.4% (inactive) in test [8]. The viability increase in test [9] is -6.31% (inactive). Moreover, in [12], the RAM network inhibition is -0.41% (inactive).
With `O=C(Nc1cnccn1)c1cccs1`, the viability is 115% (inactive) in test [1]; 106% (inactive) in [2]; 99% (inactive) in [3]; 91.7% in test [4] (setting [14]); 99% in [4] (setting [15]); 94.2% (inactive) in [10]. Further, the differential viability (reversal) in test [4] (H69AR cells + 2 uM doxorubicin) is 7.32% (inactive). The inhibition was -10.8% (inactive) in test [5], 1.77% (inactive) in [6] and 0.89% (inactive) in [11]. In addition, the growth inhibition in [7] was -10.4% (inactive); in test [8], 1.52% (inactive). The viability increase in test [9] is -2.25% (inactive). Also, the RAM network inhibition in test [12] was 7.21% (inactive).
As for `Brc1ccc2ncnc(Nc3ccc(N4CCOCC4)cc3)c2c1`, the viability in [1] is 86% (inactive); in [3], 77.8% (inactive); in [4] (setting [14]), 91.9%; in test [4] (setting [15]), 77.8%; in [13] it was 81.9% (inactive); in test [10], 72.9% (inactive). The differential viability (reversal) in test [4] (H69AR cells + 2 uM doxorubicin) was -14.1% (inactive). Besides, the values for the inhibition in test [5], in test [6] and in [11] were -2.27% (inactive), -4.36% (inactive) and 1.01% (inactive), respectively. Besides, the results for the growth inhibition in test [7] and in test [8] were -5.24% (inactive) and 11% (inactive), respectively. The viability increase in test [9] was -6.53% (inactive). The RAM network inhibition in test [12] was 3.74% (inactive).
As for `Cc1ccc(-c2oc3ccccc3c(=O)c2O)cc1`, the viability was 78.5% (inactive) in test [1]; 67.8% (inactive) in test [3]; 74.5% in test [4] (setting [14]); 67.8% in test [4] (setting [15]); 10.2% (active) in test [13]; 11.8% (active) in test [10]. Besides, the differential viability (reversal) in test [4] (H69AR cells + 2 uM doxorubicin) is -6.71% (inactive). Moreover, the inhibition in test [5] was -3.87% (inactive); in test [6] it was -1.17% (inactive); in test [11], 2.66% (inactive). Moreover, the growth inhibition in test [7] is -12.1% (inactive); in test [8], -12.3% (inactive). Also, the viability increase in [9] was -5.56% (inactive). Besides, in [12], the RAM network inhibition is 0.63% (inactive).
With `CC(=O)NCCc1ccc(S(=O)(=O)NCc2ccc3c(c2)OCO3)cc1`, the viability in test [1] was 91% (inactive); in test [2], 91.9% (inactive); in test [3], 103% (inactive); in test [4] (setting [14]), 91.3%; in [4] (setting [15]), 103%; in test [13], 96.1% (inactive). Moreover, in [10], the viability was 97.1% (inactive). For the same compound, in test [4] (H69AR cells + 2 uM doxorubicin), the differential viability (reversal) is 12% (inactive). The results for the inhibition in [5], in test [6] and in test [11] were -8.27% (inactive), -6.18% (inactive) and 1.12% (inactive), respectively. The growth inhibition in test [7] is -15.2% (inactive); in test [8], -5.52% (inactive). Besides, the viability increase in test [9] was 0.44% (inactive). Besides, the RAM network inhibition in test [12] was 1.84% (inactive).
`CC1CCN(c2c(NCc3ccc(C(=O)N4c5ccccc5CC4C)cc3)c(=O)c2=O)CC1` (stereo not drawn): the viability is 95% (inactive) in test [1]; 70.5% (inactive) in test [2]; 37.2% (active) in test [3]; 48.7% in [4] (setting [14]); 37.2% in test [4] (setting [15]); 72.1% (inactive) in [13]. In addition, the viability in test [10] was 66.8% (inactive). The differential viability (reversal) in test [4] (H69AR cells + 2 uM doxorubicin) is -11.5% (inactive). Moreover, the inhibition in test [5] was -0.13% (inactive); in [6] it was 2.33% (inactive); in test [11], 2.15% (inactive). The growth inhibition in [7] is -17.3% (inactive); in [8], -17.2% (inactive). Besides, in [9], the viability increase was -7.24% (inactive). Also, in test [12], the RAM network inhibition is 2.31% (inactive).
`CCCn1c(=O)c(C(=O)NCc2ccccn2)c(O)c2ccccc21`: the viability in [1] was 78% (inactive); in [2], 101% (inactive); in [4] (setting [14]) it was 69.6%; in test [4] (setting [15]) it was 57.5%; in test [13], 87.4% (inactive); in [10], 104% (inactive). For the same compound, in test [4] (H69AR cells + 2 uM doxorubicin), the differential viability (reversal) was -12% (inactive). In addition, the inhibition is 2.27% (inactive) in test [5], 13.6% (inactive) in test [6] and -1.17% (inactive) in [11]. Besides, the growth inhibition in [7] is 4.69% (inactive); in [8], 12.5% (inactive). For the same compound, the viability increase in test [9] was 1.19% (inactive). Further, in test [12], the RAM network inhibition is -1.94% (inactive).
For the compound `CCc1ccc(C(=O)NC2CCCCC2)s1`, the viability is 68% (inactive) in test [1]; 94.7% (inactive) in test [2]; 109% (inactive) in test [3]; 90.7% in test [4] (setting [14]); 109% in [4] (setting [15]); 91.8% (inactive) in test [13]. The differential viability (reversal) in [4] (H69AR cells + 2 uM doxorubicin) was 17.8% (inactive). Also, the values for the inhibition in test [5], in test [6] and in test [11] were -3.01% (inactive), 0.81% (inactive) and -0.215% (inactive), respectively. Moreover, the growth inhibition was -14.4% (inactive) in test [7] and 3.24% (inactive) in [8]. In addition, the viability increase in [9] is -0.13% (inactive). For the same compound, in test [12], the RAM network inhibition is 4.77% (inactive).
Consider `COc1cc(C(=O)N2CCN(c3cc(Cl)ccc3Cl)CC2)cc(OC)c1OC`, for which the viability in test [1] is 77.5% (inactive); in [2], 20.1% (active); in [3], 29.8% (active); in [4] (setting [14]), 84.1%; in [4] (setting [15]) it was 29.8%; in test [10] it was 21.5% (active). For the same compound, the differential viability (reversal) in test [4] (H69AR cells + 2 uM doxorubicin) is -54.3% (inactive). The values for the inhibition in test [5], in test [6] and in test [11] were -4.27% (inactive), 0% (inactive) and 0.575% (inactive), respectively. The growth inhibition in test [7] was -13.2% (inactive); in test [8], -8.44% (inactive). Besides, the viability increase in test [9] was -6.62% (inactive). Besides, the RAM network inhibition in test [12] was 2.03% (inactive).

As usually defined, the viability is a read-out of living cells in per cent, often relative to untreated cells. For orientation: inhibition means the drop in the measured response relative to a control, in per cent.
